The campaign covered roughly 47,000 compounds. About 3,100 (6.6%) were called active. The sample as a whole holds a higher share of actives than the screen did. A number with no mark means an inactive call. Rule as the data show it: active = inhibition above about 30%; inactive = the rest.
Each compound was assayed against Ubiquitin carboxyl-terminal hydrolase 17-like protein 5 (Homo sapiens) (UniProt A8MUK1) (assay: inhibitors of human USP17 deubiquitinase (AID 1645855)). Details: purified USP17, Ub-rhodamine cleavage fluorescence, 3 h; at 50 µM; stronger effect = higher value.
Chain of Ubiquitin carboxyl-terminal hydrolase 17-like protein 5 (Homo sapiens) (A8MUK1 whole entry, looked up): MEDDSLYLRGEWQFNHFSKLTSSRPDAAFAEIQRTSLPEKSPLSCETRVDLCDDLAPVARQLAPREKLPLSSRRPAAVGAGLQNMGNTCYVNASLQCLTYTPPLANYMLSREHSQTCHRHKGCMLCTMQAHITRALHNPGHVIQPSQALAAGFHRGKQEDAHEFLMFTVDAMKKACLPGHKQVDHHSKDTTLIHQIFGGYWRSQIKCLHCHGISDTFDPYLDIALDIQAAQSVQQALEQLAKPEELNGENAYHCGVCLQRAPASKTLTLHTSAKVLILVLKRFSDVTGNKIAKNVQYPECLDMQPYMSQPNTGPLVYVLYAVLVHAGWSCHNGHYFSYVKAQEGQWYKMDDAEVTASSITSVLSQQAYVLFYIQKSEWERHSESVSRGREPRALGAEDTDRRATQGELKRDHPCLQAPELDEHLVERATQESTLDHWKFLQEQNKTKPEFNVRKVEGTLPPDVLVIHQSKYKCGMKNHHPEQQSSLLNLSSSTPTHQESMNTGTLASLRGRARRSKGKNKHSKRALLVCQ

SMILES	inhibition
COc1cc([C@@H]2c3cc4c(cc3C[C@@H]3COC(=O)[C@H]32)OCO4)cc(OC)c1OC	68.6% (active)
CN1C[C@H]2N(c3ncccn3)CCC[C@@]2(C(=O)NCC2CC2)C1	8.79%
O=C1CSC(c2ccc(F)cc2)c2c(-c3ccccc3)nn(-c3ccccc3)c2N1 (stereo not given)	6.01%
O=c1c2ccccc2nc(-c2ccccc2)n1-c1ccccn1	-2.09%
c1ccc(C2NCc3ccccc3-n3cccc32)cc1 (stereo not given)	1.12%
